{"source": "PubChem BioAssay AID1626", "about": "(SRMLSC, 2009)", "note": "Screen size: about 220,000 compounds; about 2,000 (0.91%) were called active. Another 2% or so got no clear call; they are omitted. Rule as the data show it: inconclusive = inhibition above about 80% without an active follow-up result; inactive = below that; test concentration not stated here. A selection follows. Potency and affinity values are given separately."}
{"experiment": "M. tuberculosis H37Rv growth inhibitors, H37Rv strain (AID 1626);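 also: bacteria incubated seven days before Alamar blue readout; 0% = bacteria only wells and 100% = bacteria with antibiotic wells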", "details": "active compounds read high, concentration not given here"}
{"smiles": "CC(=O)c1ccc(NC(=O)C(C)N2CCN(C/C=C/c3ccccc3)CC2)cc1", "note": "(centres undefined)", "inhibition": "53.1% (inactive)"}
{"smiles": "Fc1ccc(CSc2nnc(-c3cccnc3)n2Cc2ccco2)cc1", "inhibition": "-3.79% (inactive)"}
{"smiles": "CCCc1nc2c(sc3nc4c(cc32)COC(C)(C)C4)c(=O)n1Cc1ccco1", "inhibition": "-1.51% (inactive)"}
{"smiles": "CCCCOC(=O)Nc1sc2c(c1C(=O)OC)CCC2", "inhibition": "-0.74% (inactive)"}
{"smiles": "S=c1[nH]nc(CSCc2ccccc2Cl)n1C1CCCCC1", "inhibition": "4.24% (inactive)"}
{"smiles": "C#CCOCCOCCOCCNc1nc(N2CCN(C(=O)[C@H](Cc3cc4ccccc4[nH]3)n3cc(C(N)CC(C)C)nn3)CC2)nc(N2CCN(C(=O)[C@H](CCC(=O)O)n3cc(C(N)[C@H](C)CC)nn3)CC2)n1", "note": "(some centres undefined)", "inhibition": "-7.16% (inactive)"}
{"smiles": "C#CCOCCOCCOCCNc1nc(N2CCN(C(=O)[C@H]([C@@H](C)CC)n3cc([C@@H](N)CC(C)C)nn3)CC2)nc(N2CCN(C(=O)[C@H](Cc3cc4ccccc4[nH]3)n3cc([C@@H](N)C(C)CC)nn3)CC2)n1", "note": "(some centres undefined)", "inhibition": "45.6% (inactive)"}
{"smiles": "C#CCOCCOCCOCCNc1nc(N2CCN(C(=O)[C@H](CCCCN)n3cc([C@@H](N)CC(C)C)nn3)CC2)nc(N2CCN(C(=O)[C@H](Cc3cc4ccccc4[nH]3)n3cc([C@@H](N)Cc4ccc(O)cc4)nn3)CC2)n1", "inhibition": "59% (inactive)"}
{"smiles": "C#CCOCCOCCOCCNc1nc(N2CCOCC2)nc(N2CCN(C(=O)[C@H](Cc3cc4ccccc4[nH]3)n3cc([C@@H](N)CC(C)C)nn3)CC2)n1", "inhibition": "-3.36% (inactive)"}
{"smiles": "C#CCOCCOCCOCCNc1nc(N2CCOCC2)nc(N2CCN(C(=O)[C@H](Cc3cc4ccccc4[nH]3)n3cc([C@@H](N)Cc4ccc(O)cc4)nn3)CC2)n1", "inhibition": "52% (inactive)"}
{"smiles": "C#CCOCCOCCOCCNc1nc(N2CCN(C(=O)[C@H]([C@@H](C)CC)n3cc([C@@H](N)CC(C)C)nn3)CC2)nc(N2CCN(C(=O)[C@H](Cc3cc4ccccc4[nH]3)n3cc([C@@H](N)CC(C)C)nn3)CC2)n1", "inhibition": "33.5% (inactive)"}
{"smiles": "CCOC(=O)C1CCN(C(=O)COc2ccc(S(=O)(=O)N3CCCC3)cc2C)CC1", "inhibition": "8.86% (inactive)"}
{"smiles": "N/C(=N\\c1nc2c(c(=O)[nH]1)CCCC2)Nc1ccc(Oc2ccccc2)cc1", "inhibition": "18% (inactive)"}
{"smiles": "Cn1c(=O)c2c(nc(CN3CCC(C(N)=O)CC3)n2Cc2c(Cl)cccc2Cl)n(C)c1=O", "inhibition": "-2.69% (inactive)"}
{"smiles": "O=C(/C=C/c1ccc(F)cc1)N1CCCN(C(=O)/C=C/c2ccc(F)cc2)CC1", "inhibition": "10.8% (inactive)"}
{"smiles": "Cc1ccc(/C=C/C(=O)N2CCN(c3ccc(F)cc3)CC2)o1", "inhibition": "-2.28% (inactive)"}
{"smiles": "CCOCCn1c(SCC)nc2c1c(=O)[nH]c(=O)n2C", "inhibition": "-10.1% (inactive)"}
{"smiles": "Cc1cc(C)n(-c2nnc(C)c(=O)[nH]2)n1", "inhibition": "-3.09% (inactive)"}
{"smiles": "Cc1cc(Nc2ccc(Cl)cc2)n(-c2cccc(Cl)c2)n1", "inhibition": "4.87% (inactive)"}
{"smiles": "Cc1cc(C)n(-c2nc(O)cc(=O)[nH]2)n1", "inhibition": "-5.24% (inactive)"}
{"smiles": "COc1ccc(Nc2nc(C)cc(=O)[nH]2)cc1", "inhibition": "-16.4% (inactive)"}
{"smiles": "Cc1cc(C)nc(-n2nc(C)c(Oc3ccccc3O)c2C)n1", "inhibition": "-0.16% (inactive)"}
{"smiles": "Cc1nn(-c2ccccn2)c(C)c1Oc1ccccc1O", "inhibition": "7.63% (inactive)"}
{"smiles": "Cc1ccc(OCC(=O)Nc2ccc(Cl)cc2C(=O)c2ccccc2)cc1", "inhibition": "-2.12% (inactive)"}
{"smiles": "CCOc1ccc(CNC(=S)N/N=C\\c2ccc([N+](=O)[O-])cc2)cc1", "inhibition": "2.73% (inactive)"}
{"smiles": "O=C(NCC(c1ccco1)N1CCCCC1)C(c1ccccc1)c1ccccc1", "note": "(centres undefined)", "inhibition": "2.31% (inactive)"}
{"smiles": "CC(Oc1ccc(Cl)cc1Cl)c1ccnc2nc(N3CCOCC3)nn12", "note": "(centres undefined)", "inhibition": "7.65% (inactive)"}
{"smiles": "O=C1c2ccccc2C(Nc2ccc(S(=O)(=O)N3CCCCC3)cc2)N1Cc1ccco1", "note": "(centres undefined)", "inhibition": "2.32% (inactive)"}
{"smiles": "COc1ccc(NC2c3ccccc3C(=O)N2Cc2ccco2)cc1OC", "note": "(centres undefined)", "inhibition": "8.29% (inactive)"}
{"smiles": "CCOc1ccccc1NC1c2ccccc2C(=O)N1Cc1ccco1", "note": "(centres undefined)", "inhibition": "11.3% (inactive)"}
{"smiles": "O=C1c2ccccc2C(Nc2ccc3nc(-c4cccnc4)[nH]c3c2)N1Cc1ccco1", "note": "(centres undefined)", "inhibition": "44% (inactive)"}
{"smiles": "CCOC(=O)CNC(=O)CSc1nnc(-c2ccc(OC)cc2)n1CC", "inhibition": "-3.53% (inactive)"}
{"smiles": "O=C(c1ccco1)N1CCN(Cc2nc(Cc3ccccc3)no2)CC1", "inhibition": "-8.56% (inactive)"}
{"smiles": "C#CCn1c(-c2ccccc2)ccc(C#N)c1=O", "inhibition": "8.84% (inactive)"}
{"smiles": "CCn1c(-c2ccccc2)ccc(C#N)c1=O", "inhibition": "-9.1% (inactive)"}
{"smiles": "CS(=O)(=O)N(CC(=O)Nc1cccc(Cl)c1Cl)c1ccccc1", "inhibition": "-0.62% (inactive)"}
{"smiles": "O=C(COC(=O)c1ccc(=O)[nH]c1)Nc1cccc(S(=O)(=O)N2CCOCC2)c1", "inhibition": "9.81% (inactive)"}
{"smiles": "CC1CCC/C(=N/NC(=O)c2ccccc2-n2cccc2)C1", "note": "(centres undefined)", "inhibition": "-3.77% (inactive)"}
{"smiles": "COc1ccc(-n2c(C)cc(/C=C3\\C(=O)NN(c4ccccc4)C3=O)c2C)cc1", "inhibition": "12.4% (inactive)"}
{"smiles": "Cc1sc2nc(CN(C(=O)NC3CCCCC3)C3CCCCC3)[nH]c(=O)c2c1C", "inhibition": "3.17% (inactive)"}
{"smiles": "CC(=O)N(Cc1nc2sc(C)c(C)c2c(=O)[nH]1)C1CCCC1", "inhibition": "-8.34% (inactive)"}
{"smiles": "O=C(Nc1ccncc1)c1ccc(NS(=O)(=O)c2cccc(F)c2)cc1", "inhibition": "7.32% (inactive)"}
{"smiles": "CCN(Cc1ccccc1)c1ccc(/C=N/N2CCOCC2)cc1", "inhibition": "2.24% (inactive)"}
{"smiles": "NC(N)=N/N=C/c1ccccc1", "inhibition": "12.3% (inactive)"}
{"smiles": "Cc1ccccc1CN1C[C@@H]2C[C@@H](c3cn[nH]c3-c3ccccc3)N3CCC[C@@]23C1=O", "inhibition": "-6.92% (inactive)"}
{"smiles": "O=C(Nc1ccn(Cc2c(F)c(F)cc(F)c2F)n1)c1ccc(COc2ccc(Cl)cc2Cl)o1", "inhibition": "4.49% (inactive)"}
{"smiles": "O=C(Nc1ccn(Cc2ccccc2F)n1)c1ccc(COc2cc(Cl)ccc2Cl)o1", "inhibition": "10.4% (inactive)"}
{"smiles": "O=C(c1ccc(F)cc1F)N1CCN(c2ncccn2)CC1", "inhibition": "3.87% (inactive)"}
{"smiles": "Cc1[nH]c2ccccc2c1/C=N/n1cnnc1", "inhibition": "3.82% (inactive)"}
{"smiles": "Cc1[nH]c2ccccc2c1/C=N/O", "inhibition": "57.2% (inactive)"}
{"smiles": "O=C(Nc1nc2ccccc2[nH]1)C1CCCC1", "inhibition": "-2.34% (inactive)"}
{"smiles": "N#CC(C(=O)CCN1C(=O)C2CC=CCC2C1=O)c1nc2ccccc2[nH]1", "note": "(centres undefined)", "inhibition": "-15.5% (inactive)"}
{"smiles": "N#CC(C(=O)C1CCCCC1)c1nc2ccccc2[nH]1", "note": "(centres undefined)", "inhibition": "56.9% (inactive)"}
{"smiles": "O=C(Nc1nc2ccccc2[nH]1)C1CC1", "inhibition": "-2.55% (inactive)"}
